Data published in PubChem BioAssay AID1345085 (National Center for Advancing Translational Sciences (NCATS), 2018).
Records with an inconclusive call do not appear. Values without a mark were called inactive. Activity calls are given as the source filed them. Calls come from the whole dose curve; as a rule, active = well fitted cell-killing curve with a large enough effect; inconclusive = small, poorly fitted or top-dose-only effect, or effect the other way; inactive = no such curve, though single readings can be large or run the other way.

Tested on: Es-2
Experiment: Confirmatory qHTS for gynecologic anti-cancer compounds from libraries of approved drugs and bioactive compounds; note: nearly all actives have a fitted effect of over 55% in size
Conditions: gynecologic cancer cell panel viability, ATPlite luminescence, 48 h; series mostly up to 57.6 µM
Procedure, shortened: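 ATPlite luminescence read-out of cell viability; IC50 from 11-point 1:3 titrations, 57.5 uM to 0.977 nM, 48 h compound exposure at 37 C, 5% CO2. Cells seeded at 1,000/well 16 h before dosing.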
% is set by controls: 0 for no effect and ±100 for the full control effect; potency is the fitted concentration of half-maximal effect.

SMILES | Potency | activity change, negative = viability loss
COc1cc2ncnc(Nc3ccc(F)c(Cl)c3)c2cc1OCCCN1CCOCC1 | inactive | –
Cc1cc(Nc2nc(N[C@@H](C)c3ccc(F)cc3)c(C#N)cc2F)n[nH]1 | 21.7 µM (active) | –
CNc1nc(Nc2ccc(C(=O)N3CCOCC3)cc2OC)ncc1Cl | inactive | –
CC1=C(CO)C(=O)O[C@@H]([C@@H](C)[C@H]2CC[C@H]3[C@@H]4C[C@H]5O[C@]56[C@@H](O)C=CC(=O)[C@]6(C)[C@H]4CC[C@]23C)C1 | 2.66 µM (active) | –
Cc1ccc(C(=O)Nc2cccc(C(F)(F)F)c2)cc1-c1ccc2nc(NCCN3CCOCC3)ncc2c1 | 5.44 µM (active) | –
CCC1C(=O)N(C)c2cnc(Nc3ccc(C(=O)NC4CCC(N5CCN(CC6CC6)CC5)CC4)cc3OC)nc2N1C(C)C (configuration not stated) | 1.22 µM (active) | –
CN(C)CCC(CSc1ccccc1)Nc1ccc(S(=O)(=O)NC(=O)c2ccc(N3CCN(Cc4ccccc4-c4ccc(Cl)cc4)CC3)cc2)cc1[N+](=O)[O-] (configuration not stated) | 4.85 µM (active) | –
Cc1nc(Nc2ncc(C(=O)Nc3c(C)cccc3Cl)s2)cc(N2CCN(CCO)CC2)n1 | 13.7 µM (active) | –
Cc1cnc(Nc2cccc(CN3CCOCC3)c2)nc1Nc1cccc(S(=O)(=O)NC(C)(C)C)c1 | 6.11 µM (active) | –
S=c1nc[nH]c2nc[nH]c12 | 3.85 µM (active) | –
CC(C)C[C@H](NC(=O)[C@H](CCc1ccccc1)NC(=O)CN1CCOCC1)C(=O)N[C@@H](Cc1ccccc1)C(=O)N[C@@H](CC(C)C)C(=O)[C@@]1(C)CO1 | 3.06 µM (active) | –
Fc1cc(-c2cccc3ncc(-c4cnn(C5CCNCC5)c4)nc23)cc(F)c1CN1CCOCC1 | 21.7 µM (active) | –
CCCC(Nc1nc(-c2ccc(NC(=O)NCC)c(OC)c2)ncc1C)c1cccnc1 (configuration not stated) | 0.193 µM (active) | –
Nc1ccccc1NC(=O)c1ccc(CNc2nccc(-c3cccnc3)n2)cc1 | 2.43 µM (active) | –
Cc1cnc(Nc2ccc(CN3CCOCC3)cc2)nc1Nc1cccc(S(=O)(=O)NC(C)(C)C)c1 | 4.32 µM (active) | –
CS(=O)(=O)c1ccc(C(=O)Nc2ccc(Cl)c(-c3ccccn3)c2)c(Cl)c1 | inactive | –
CCS(=O)(=O)c1cccc(-c2cc(C(=O)NC3CCN(C)CC3)c(C)c3[nH]c4ncc(C)cc4c23)c1 | 5.99 µM (active) | –
Cn1c(=O)c(-c2c(Cl)cccc2Cl)cc2cnc(Nc3cccc(C(=O)O)c3)nc21 | 2.73 µM (active) | –
Cc1csc(NC(=O)c2sc3nc4c(c(C(F)(F)F)c3c2N)CCC4)n1 | 2.17 µM (active) | –

SMILES | Potency | activity change, negative = viability loss
Cc1cc(Nc2nc(N[C@@H](C)c3ncc(F)cn3)ncc2Cl)n[nH]1 | inactive | –
CC(C)C[C@H](NC(=O)[C@@H](NC(=O)c1cccc(-c2ccccc2)n1)[C@@H](C)O)B(O)O | 0.0685 µM (active) | –
CN(C[C@@H]1COCCO1)S(=O)(=O)Nc1ccc2ccc3ncc(-c4cnn(C)c4)cc3c(=O)c2c1 | inactive | –
CCCCc1oc2ccc(NS(C)(=O)=O)cc2c1C(=O)c1ccc(OCCCN(CCCC)CCCC)cc1 | 24.3 µM (active) | –
CCS(=O)(=O)N1CCN(c2ccc(Nc3ncc(C(N)=O)c(NC4CC4)n3)cc2)CC1 | inactive | –
Cc1cnc(Nc2ccc(F)cc2Cl)nc1-c1c[nH]c(C(=O)NC(CO)c2cccc(Cl)c2)c1 (configuration not stated) | inactive | –
O=C(CCCCCCC(=O)Nc1ccccc1)NO | 3.06 µM (active) | –
OC[C@H]1O[C@@H](n2cnc3c(=S)nc[nH]c32)[C@H](O)[C@@H]1O | 4.85 µM (active) | –
NC1(c2ccc(-c3nc4ccn5c(=O)[nH]nc5c4cc3-c3ccccc3)cc2)CCC1 | inactive | –
CCc1c2c(nc3ccc(OC(=O)N4CCC(N5CCCCC5)CC4)cc13)-c1cc3c(c(=O)n1C2)COC(=O)[C@]3(O)CC | 12.2 µM (active) | –
CC[C@H](Nc1ncnc2nc[nH]c12)c1nc2cccc(F)c2c(=O)n1-c1ccccc1 | – | 8.76% [at 10.7 µM]
CCN1CCN(Cc2ccc(-c3cc4c(NC(C)c5ccccc5)ncnc4[nH]3)cc2)CC1 (configuration not stated) | 27.3 µM (active) | –
CCCCN(CCCC)CC(O)c1cc(Cl)cc2c1-c1ccc(Cl)cc1/C2=C/c1ccc(Cl)cc1 (configuration not stated) | inactive | –
CN(C)/N=N/c1nc[nH]c1C(N)=O | inactive | –
N#CC1(c2cccc(C(=O)Nc3cc(Oc4ccc5nc(NC(=O)C6CC6)sc5n4)ccc3F)c2Cl)CC1 | 5.44 µM (active) | –
Cc1cc(CN2CCN(c3c(Br)cnc4nc(-c5ccc(N6CCN(C)CC6)cc5)[nH]c34)CC2)no1 | 7.69 µM (active) | –
Nc1nc(=S)c2[nH]cnc2[nH]1 | 3.43 µM (active) | –
CNC(=O)c1ccccc1Sc1ccc2c(/C=C/c3ccccn3)n[nH]c2c1 | 19.3 µM (active) | –
